# Source: PubChem BioAssay AID463173 (ICCB-Longwood Screening Facility, Harvard Medical School, 2010)
# Hit rate of the full screen: of about 52,000 compounds, about 4,300 (8.3%) were called active. What follows is part of a selection rich in actives, with near analogues and random picks from the rest. Unmarked numbers belong to inactive results. Cut-off read from the data, not from the text of the source: active = survival mostly below about 52% (no sharp cut-off); inactive = mostly above about 56%.
# System: DeltatarO mutant
# Assay: S. aureus survival, RN4220 and DeltatarO strains – OD600, teichoic acid synthesis inhibitors, primary screen (AID 463173)
# Conditions: S. aureus RN4220 wild type/DeltatarO growth, OD600, 18 h, hits give low values, screened at 18.75 µg/mL (by protocol)
row,SMILES,survival
1,Cc1ccc(-n2c(SCC(=O)Nc3cccc(C)c3)nc3c(oc4ccccc43)c2=O)cc1,99%
2,CCOC(=O)c1ccccc1NS(=O)(=O)c1ccc(N2CCCCS2(=O)=O)cc1,90%
3,COc1ccccc1NC(=O)Cn1nnc(C(=O)NCc2ccc3c(c2)OCO3)c1N,103%
4,CCOC(=O)c1cc(OC(=O)c2ccc(Cl)cc2)n(-c2ccccc2)n1,85% (active)
5,COc1cccc(-c2nc3c(C#N)c[nH]n3c2NC2CCC(C)CC2)c1 (stereo unspecified),29% (active)
6,CCN(c1ccccc1C)S(=O)(=O)c1nnc(NC(=O)c2ccco2)s1,41% (active)
7,COc1cccc(CN2C(=O)c3ccccc3Sc3ccc(C(=O)N(C)Cc4ccccc4)cc32)c1,79%
8,COC(=O)c1ccc(NC(=O)Cn2c(=O)oc3ccccc32)cc1,69%
9,N#Cc1nc(-c2ccc(COc3ccc(Cl)cc3)o2)oc1N1CCN(c2ccccc2)CC1,64%
10,O=C(NCc1cccs1)c1ccc2c(c1)sc1nc(-c3ccc(F)cc3)cn12,71%
11,CCc1ccc(NCc2cc3ccc(OC)cc3n(CC(=O)Nc3ccccc3C)c2=O)cc1,83%
12,CC(C)C(=O)NCC(c1ccc2c(c1)OCO2)N1CCN(c2ccccc2F)CC1 (stereo unspecified),74%
13,Cc1ccc(C(C)C)c(OCC(=O)Nc2ccc(O)c(-c3nc4cc(Cl)ccc4o3)c2)c1,73%
14,CCCCn1c(=NC(=O)c2cc3ccccc3o2)c(C(=O)OCC)cc2c(=O)n3ccccc3nc21,107%
15,Cc1ccc(-n2nc(C(=O)NC(C)C)c(=O)n(C)c2=O)cc1,78%
16,CCOC(=O)c1ccccc1NC(=O)CCOc1ccccc1,22% (active)
17,COc1ccc(/C=C/C(=O)Nc2nc3n(n2)C(c2ccccc2)C=C(c2ccccc2)N3)cc1 (stereo unspecified),70%
18,CCOC(=O)c1ccc(NC(=O)C2CC(=O)NC(=Nc3ccc(C)c(C)c3)S2)cc1 (stereo unspecified),47% (active)
19,COc1ccc(C(=O)n2nc(N)c3cc4ccc(C)cc4nc32)cc1OC,94%
20,COc1ccc(-c2ccc(CNCCCSc3nnnn3C)o2)cc1Cl,79%
21,O=S(=O)(NCCc1ccccc1)c1ccc(N2CCCCS2(=O)=O)cc1,52% (active)
22,O=C(c1ccc2c(c1)OCCO2)N(Cc1cccnc1)c1nc2c(F)cc(F)cc2s1,88%
23,COc1ccc(-c2noc(-c3ccccc3NC(=O)c3cc(OC)c(OC)c(OC)c3)n2)cc1,34% (active)
24,CCOc1ccc(C(=O)c2cn(Cc3cccc(OC)c3)c3cc4c(cc3c2=O)OCO4)cc1,72%
25,Cc1cn2c(=O)cc(COC(=O)COc3ccc(C)c(C)c3)nc2s1,67%
26,CC(C)Sc1oc(-c2cccs2)nc1S(=O)(=O)c1ccc(Cl)cc1,66%

row,SMILES,survival
1,CC1CCN(c2nc3ccccc3nc2C(F)(F)F)CC1,75%
2,CCS(=O)(=O)c1ncc(Cl)c(C(=O)N(Cc2ccccc2)c2ccc(OC)cc2)n1,36% (active)
3,Cc1csc2nc(COC(=O)c3cccc(NC(=O)COc4ccccc4Cl)c3)cc(=O)n12,88%
4,CN1CCN(C2=NC(=O)/C(=C\C=C/c3ccccc3)S2)CC1,79%
5,Cc1ccc(-n2c(=O)c3c4c(sc3n(Cc3cc(=O)n5cc(Cl)ccc5n3)c2=O)CCC4)cc1C,169%
6,CCc1ccc(-n2c(=O)c3cccnc3n2CC(=O)Nc2ccccc2C(F)(F)F)cc1,71%
7,CCCOc1ccc(C2c3c(-c4ccccc4O)n[nH]c3C(=O)N2CCCOCC)cc1OCC (stereo unspecified),81%
8,COc1ccc(O)c(C2Nc3ccccc3-n3c(-c4ccccc4)c4c(=O)n(C)c(=O)n(C)c4c32)c1 (stereo unspecified),3% (active)
9,CCOc1cccc(CC(=O)N2CCc3c([nH]c4ccccc34)C2c2ccc(SC)cc2)c1OCC (stereo unspecified),107%
10,CCc1ccc(OC(=O)c2sc3ncn(Cc4cccc(F)c4)c(=O)c3c2C)cc1,115%
11,COc1ccc(N2CCN(CC(O)COc3ccccc3C(C)(C)C)CC2)cc1 (stereo unspecified),-8% (active)
12,CCOC(=O)c1ccccc1NC(=O)Cn1c(=O)n(Cc2ccccc2)c(=O)c2c(C)c(C)sc21,84% (active)
13,Cc1[nH]c2ccc(CNS(=O)(=O)c3ccc(S(=O)(=O)N4CCOCC4)cc3)cc2c1C,91%
14,CCn1c(SCC(N)=O)nc2ccccc21,79%
15,CCOC(=O)c1c(C)[nH]c(C)c1S(=O)(=O)N1CCC(C(=O)NCc2ccccc2)CC1,81%
16,COc1ccc2nc(NC(=O)c3nc(S(=O)(=O)Cc4cccc(C)c4)ncc3Cl)sc2c1,49%
17,COc1ccc(NC(=O)Cc2coc3cc(C)cc(C)c23)c(OC)c1,60%
18,COc1ccccc1N1CCN(C(=O)c2cc3c(=O)n(C)c4ccccc4c3s2)CC1,73%
19,CCCn1c2ccccc2c2cnn(CC(=O)NCC3CCN(Cc4ccccc4C)CC3)c(=O)c21,55%
20,Cc1n[nH]c(=S)n1CC(=O)n1c2c(c3ccccc31)CCCC2,91%
21,CC1CCC(=O)C(C2(O)C(=O)Nc3ccccc32)C1 (stereo unspecified),93%
22,CCOc1ccc(C(=O)Nc2c(C(=O)Nc3ccccc3OC)oc3ccccc23)cc1OCC,65%
23,Cc1ccc2c(c1)C(c1ccc(F)cc1)N(C(=O)c1ccc(S(=O)(=O)N3CCCCC3)cc1)CC(=O)N2 (stereo unspecified),178%
24,Nc1nonc1C(=O)NCCNCc1cccc(Cl)c1Cl,65%
25,Cc1ccc(-n2nc(C)c3c(C)cc(=O)n(CC(=O)Nc4cc(Cl)ccc4C)c32)cc1,125%
26,Cc1c(Cl)cccc1-c1ccc(CNc2ccc3[nH]c(=O)[nH]c3c2)o1,51%

row,SMILES,survival
1,Cc1ccc(C(=O)N2CCCn3c2nc2ccccc23)cc1,70%
2,Cc1ccc2nc(-c3ccc(Cl)c(NC(=O)c4cccnc4)c3)oc2c1,126%
3,O=S(=O)(NCc1csc(-c2ccccc2)n1)c1ccccc1,70%
4,Cc1cc(C)cc(NC(=O)CSc2ccc(-c3cccs3)nn2)c1,73%
5,CC(=O)Nc1ccc(NC(=O)CN(C)S(=O)(=O)c2ccc3c(c2)CCCC(=O)N3)cc1,84%
6,COc1ccc(-n2c(-c3cccc(F)c3)nc3c(cnn3-c3ccc(C)cc3)c2=O)cc1,96%
7,COc1cccc2sc(N(Cc3cccnc3)C(=O)c3ccc4c(c3)OCCO4)nc12,72%
8,COc1cccc(N2CCN(C(=O)CCCn3c(=O)[nH]c4ccc(Br)cc4c3=O)CC2)c1,53%
9,CCOC(=O)c1ccc(N2C(=O)c3n[nH]c(-c4ccco4)c3C2c2cccc(OC)c2)cc1 (stereo unspecified),91%
10,CC1CCN(S(=O)(=O)c2cc(C(=O)NCc3ccc(N(C)C)cc3)n(C)c2)CC1,93%
11,CCS(=O)(=O)c1ncc(Cl)c(C(=O)Nc2ccc(S(=O)(=O)N(C)c3ccccc3)cc2)n1,0% (active)
12,Cc1cccc(C(=O)Nc2ccc3oc(-c4ccncc4)nc3c2)c1,62%
13,CC1=C(C(=O)Nc2cccnc2)C(c2ccccc2)n2nc(SCc3ccccc3)nc2N1 (stereo unspecified),74%
14,c1ccc(CNc2nnnn2-c2ccccc2)cc1,93%
15,CC(C)c1ccc(NC(c2nnc(-c3ccccc3)o2)c2ccc(F)cc2Cl)cc1 (stereo unspecified),84%
16,Cc1ccc(CCNC(=O)c2cc3c(s2)-c2ccccc2OC3)cc1,82%
17,COc1cc(C)ccc1OCCSc1nnc(-c2cccs2)o1,40% (active)
18,Cc1ccc(NC(=O)c2cc(S(=O)(=O)NC3CCCCCC3)ccc2F)cc1F,92%
19,CCOc1cc(C2c3c(oc4ccccc4c3=O)C(=O)N2Cc2ccc3c(c2)OCO3)ccc1O (stereo unspecified),81%
20,Cc1cccc(Cn2c(SCc3ccc(C(=O)NCc4ccccc4)cc3)nc3cccnc32)c1,46% (active)
21,COc1ccccc1-c1noc(-c2ccc(NCCc3ccccc3)c([N+](=O)[O-])c2)n1,37% (active)
22,CCCC(=O)Nc1cc(-c2nc3cccnc3s2)ccc1C,109%
23,Cc1ccc2nc(N(CCCN(C)C)C(=O)c3ccc(Br)s3)sc2c1,77%
24,COc1cccc(C(=O)Nc2ccc(-c3nc4ccccc4s3)cc2Cl)c1,72%
25,COc1ccc(CNS(=O)(=O)c2cnc(N)nc2)c(OC)c1,83%
26,Cc1cc(OCC(=O)Nc2ccc3c(c2)OCCO3)cc(C)c1Cl,77%

row,SMILES,survival
1,CCCN1C(=O)c2[nH]nc(-c3ccccc3)c2C1c1cccc(O)c1 (stereo unspecified),54%
2,CCC(=O)Nc1ccc(Cl)c(-c2nc3ccccc3[nH]2)c1,49% (active)
3,Cc1c(Cl)cccc1NC(=O)c1ccc(NC(=O)N2CCSc3ncccc32)cc1,72%
4,CC(C)c1ccc(NC(=O)CCNS(=O)(=O)c2cccc3nsnc23)cc1,50%
5,Cc1ccc(OCCCCn2c(CCNC(=O)C(C)(C)C)nc3ccccc32)cc1,42% (active)
6,CC(=O)c1cccc(Nc2c3c(nc4nc(-c5cccs5)nn24)CCCC3)c1,95%
7,CCCC(=O)N1CC(=O)Nc2ccc(Cl)cc2C1c1ccccc1 (stereo unspecified),69%
8,COc1ccc(CNc2nc(-c3ccc(OC)cc3)cc(C(F)(F)F)n2)cc1,-2% (active)
9,CC(C)C1C(=O)Nc2ccc(S(=O)(=O)NCCc3ccc(Cl)cc3)cc21 (stereo unspecified),77%
10,Fc1ccc(-c2cn3cc(Cc4ccccc4Cl)sc3n2)cc1,42% (active)
11,CCN(CC)C(=O)Cn1c(SCCOc2ccc(Cl)cc2)nc2ccccc21,43% (active)
12,O=C(NCCCc1nc2ccccc2n1Cc1ccc(Cl)cc1Cl)c1ccco1,58%
13,Cc1ccc(-n2nc(C(=O)N3CCC(C)CC3)c(=O)n(C)c2=O)cc1,86%
14,Cc1oc(-c2ccc(C(=O)NCc3ccccc3F)cc2)nc1COc1ccccc1,77%
15,COc1ccc2oc(=O)cc(CN3CCN(C(=O)c4ccccc4)CC3)c2c1,41% (active)
16,COc1ccc(-n2c(SCc3ccccc3F)nc3c([nH]c4ccccc43)c2=O)cc1OC,68%
17,Cc1nc2nc(SCC(=O)Nc3cccc(Cl)c3)nn2c(C)c1Cc1ccccc1,85%
18,CC(=O)Nc1ccc(-n2c(CCC(=O)O)ccc2-c2ccc(Br)cc2)cc1,45% (active)
19,Cc1ccccc1OCC(=O)N(Cc1ccc(C(C)C)cc1)C1CCS(=O)(=O)C1 (stereo unspecified),31% (active)
20,Cc1cc(N2CCCC2)nc(SCC(=O)c2ccccc2)n1,77%
21,CCOc1ccc(CCNS(=O)(=O)c2c(C)nc3scc(C)n3c2=O)cc1OCC,83%
22,CCOCN(C(=O)Cn1c(C)nc2ccccc21)c1c(C)cccc1CC,125%
23,CCOC(=O)C1CCN(C(=O)Cn2ncc3c([nH]c4ccccc43)c2=O)CC1,25% (active)
